From PubChem BioAssay (EPA / NIEHS)
Results filed as inconclusive are left out. Active and inactive are the calls of the source. The calls were made as follows, unless noted: active = hit-call score of the fitted dose curve at least 0.9, where 1 is the maximum; inactive = score below 0.9.

What was measured:
[1] = molecular target: human Retinoid X Receptor beta (RXRb), RXRB (gene 6257) (UniProt P28702); assay: ATG_RXRb_TRANS: Attagene TRANS-FACTORIAL HepG2 Assay for human Retinoid X Receptor beta (RXRb) (AID 2283013; active = hit-call score of the fitted dose curve at least 0.9, where 1 is the maximum)
human Retinoid X Receptor beta (RXRb), RXRB (gene 6257), sequence (P28702 whole entry, looked up, the tested form may be a part): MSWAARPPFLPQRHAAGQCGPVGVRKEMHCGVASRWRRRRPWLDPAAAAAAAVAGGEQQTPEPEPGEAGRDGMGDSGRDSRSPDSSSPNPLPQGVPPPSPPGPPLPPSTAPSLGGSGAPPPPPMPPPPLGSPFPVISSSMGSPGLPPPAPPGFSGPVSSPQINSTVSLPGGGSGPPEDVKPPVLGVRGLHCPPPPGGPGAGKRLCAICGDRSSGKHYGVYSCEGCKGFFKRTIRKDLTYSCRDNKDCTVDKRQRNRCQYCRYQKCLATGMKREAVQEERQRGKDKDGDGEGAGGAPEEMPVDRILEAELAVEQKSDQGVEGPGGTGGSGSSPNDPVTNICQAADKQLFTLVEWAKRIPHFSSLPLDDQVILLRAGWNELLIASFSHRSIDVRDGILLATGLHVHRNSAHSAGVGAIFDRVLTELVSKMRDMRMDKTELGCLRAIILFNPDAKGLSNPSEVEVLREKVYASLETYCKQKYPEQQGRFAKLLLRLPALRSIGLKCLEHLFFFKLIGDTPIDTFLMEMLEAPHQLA
Outline: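 Readout is reporter transcript induction after 24 h dosing. It is measured by RT-PCR of total RNA followed by fluorescent capillary electrophoresis. HepG2 liver cells carry transfected multiple reporter units driven by an exogenous RXRb-Gal4 fusion; activity is relative to DMSO.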

[2] = read-out: E-selectin (Homo sapiens) (UniProt P16581); assay: BSK_3C_Eselectin: BioMAP Diversity Plus: 3C Assay for Eselectin Biomarker Activity (AID 2283015); settings: primary human endothelial cells (HUVEC); actives raise or lower the signal;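 also: cell surface E-selectin protein quantified by ELISA 24 h after dosing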
Outline: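 HUVEC, 3C stimulation; compound exposure 24 h; E-selectin by ELISA; gain- or loss-of-signal fitted bidirectionally vs DMSO baseline.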

[3] = read-out: Interleukin-1 alpha (IL1a), IL1A (gene 3552); assay: BSK_BE3C_IL1a: BioMAP Diversity Plus: BE3C Assay for Interleukin-1 alpha (IL1a) Biomarker Activity (AID 2283016); settings: primary human bronchial epithelial cells; actives raise or lower the signal
Outline: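 IL-1a measured by ELISA after 24 h treatment of human primary bronchial epithelial cells, with gain or loss of signal fitted versus DMSO. Parallel cultures stained with SRB gauge overt cytotoxicity.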

[4] = read-out: Monocyte Chemoattractant Protein-1 (MCP1), CCL2 (gene 6347); assay: BSK_3C_MCP1: BioMAP Diversity Plus: 3C Assay for Monocyte Chemoattractant Protein-1 (MCP1) Biomarker Activity (AID 2283017); settings: primary human endothelial cells (HUVEC); actives raise or lower the signal
Outline: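 HUVEC, 3C system; 24 h chemical exposure; MCP-1 by ELISA; bidirectional curve fit vs DMSO baseline.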

[5] = read-out: Monocyte Chemoattractant Protein-1 (MCP1), CCL2 (gene 6347); assay: BSK_4H_MCP1: BioMAP Diversity Plus: 4H Assay for Monocyte Chemoattractant Protein-1 (MCP1) Biomarker Activity (AID 2283018); settings: primary human endothelial cells (HUVEC); actives raise or lower the signal
Outline: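 ELISA of MCP-1 (CCL2) 24 h after chemical dosing of HUVEC in the BioMAP 4H system. Gain or loss versus DMSO fitted; parallel SRB staining (560 nm) tracked overt cytotoxicity.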

[6] = read-out: Human Leukocyte Antigen - DR isotype (HLADR), HLA-DRA (gene 3122); assay: BSK_3C_HLADR: BioMAP Diversity Plus: 3C Assay for Human Leukocyte Antigen - DR isotype (HLADR) Biomarker Activity (AID 2283019); settings: primary human endothelial cells (HUVEC); actives raise or lower the signal;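 also: ELISA of cell-surface HLA-DR on HUVEC 24 h after dosing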
Outline: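 HUVEC, 3C stimulation, 24 h post-dose; HLA-DR by ELISA; bidirectional curve fit vs DMSO baseline; gain or loss of signal scored.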

[7] = read-out: Interleukin-8 (IL8), CXCL8 (gene 3576); assay: BSK_3C_IL8: BioMAP Diversity Plus: 3C Assay for Interleukin-8 (IL8) Biomarker Activity (AID 2283020); settings: primary human endothelial cells (HUVEC); actives raise or lower the signal
Outline: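 IL-8 was measured by ELISA in HUVEC cultures 24 h after chemical dosing, with gain or loss of signal fitted relative to DMSO. Parallel SRB total-protein staining tracked overt cytotoxicity.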

[8] = BSK_3C_SRB: Viability Assessment in the BioMAP Diversity Plus: 3C Assay (AID 2283023); settings: primary human endothelial cells (HUVEC);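 also: cells read 24 h after compound dosing; fitted both ways against DMSO so a hit may be signal rise or drop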
Outline: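 HUVEC, 24 h post-dose; 10% TCA fix, 0.1% SRB stain, A560 nm. Bidirectional curve fit vs DMSO negative control.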

[9] = read-out: Matrix Metallopeptidase 1 (MMP1), MMP1 (gene 4312); assay: BSK_BE3C_MMP1: BioMAP Diversity Plus: BE3C Assay for Matrix Metallopeptidase 1 (MMP1) Biomarker Activity (AID 2283024); settings: primary human bronchial epithelial cells; actives raise or lower the signal
Outline: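 ELISA measurement of MMP-1 after 24 h compound exposure of primary human bronchial epithelial cells. Changes in either direction fitted relative to DMSO; parallel SRB staining checked overt cytotoxicity.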

[10] = BSK_3C_Vis: BioMAP Diversity Plus: 3C Assay for Morphology Visualization (AID 2283025); settings: primary human endothelial cells (HUVEC);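 also: fitted both ways so gain or loss versus DMSO counts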
Outline: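 Light-microscopy visualization of HUVEC cultures at 24 h post-treatment, with DMSO as baseline for bidirectional fitting.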

[11] = read-out: Pselectin, SELP (gene 6403); assay: BSK_4H_Pselectin: BioMAP Diversity Plus: 4H Assay for Pselectin Biomarker Activity (AID 2283026); settings: primary human endothelial cells (HUVEC); actives raise or lower the signal
Outline: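 ELISA of surface P-selectin on HUVEC, 24 h after dosing, with parallel SRB staining (0.1% after 10% TCA fixation, 560 nm) for overt cytotoxicity. Activity fitted in both directions relative to DMSO.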

[12] = BSK_4H_SRB: Viability Assessment in the BioMAP Diversity Plus: 4H Assay (AID 2283027); settings: primary human endothelial cells (HUVEC);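 also: cells exposed to compound for 24 h before staining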
Outline: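 HUVEC, 24 h post-dose; 10% TCA fix, 0.1% SRB stain, A560 nm. Total protein = overt cytotoxicity, parallel to biomarker read. Bidirectional fit vs DMSO baseline.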

[13] = BSK_BE3C_SRB: Viability Assessment in the BioMAP Diversity Plus: BE3C Assay (AID 2283028); settings: primary human bronchial epithelial cells
Outline: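 Primary human bronchial epithelium; chemical dosing, 24 h; 10% TCA fix, 0.1% SRB stain, A560; bidirectional fit vs DMSO baseline.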

[14] = read-out: Thrombomodulin, THBD (gene 7056); assay: BSK_3C_Thrombomodulin: BioMAP Diversity Plus: 3C Assay for Thrombomodulin Biomarker Activity (AID 2283029); settings: primary human endothelial cells (HUVEC); actives raise or lower the signal
Outline: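 ELISA measurement of thrombomodulin on HUVEC surface 24 h after chemical dosing; activity fitted in both directions relative to DMSO vehicle.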

[15] = read-out: Vascular endothelial growth factor receptor 2 (Homo sapiens) (UniProt P35968); assay: BSK_4H_VEGFRII: BioMAP Diversity Plus: 4H Assay for Vascular endothelial growth factor receptor 2 (VEGFR2) Biomarker Activity (AID 2283031); settings: primary human endothelial cells (HUVEC); actives raise or lower the signal
Outline: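 HUVEC (human primary), 4H system; 24 h post-dose; VEGFRII by ELISA; bidirectional curve fit vs DMSO baseline; gain or loss of signal scored.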

[16] = molecular target: human Thyroid Receptor alpha (THRa1), THRA (gene 7067) (UniProt P10827); assay: ATG_THRa1_TRANS: Attagene TRANS-FACTORIAL HepG2 Assay for human Thyroid Receptor alpha (THRa1) (AID 2283014; active = hit-call score of the fitted dose curve at least 0.9, where 1 is the maximum)
human Thyroid Receptor alpha (THRa1), THRA (gene 7067), sequence (P10827 whole entry, looked up, the tested form may be a part): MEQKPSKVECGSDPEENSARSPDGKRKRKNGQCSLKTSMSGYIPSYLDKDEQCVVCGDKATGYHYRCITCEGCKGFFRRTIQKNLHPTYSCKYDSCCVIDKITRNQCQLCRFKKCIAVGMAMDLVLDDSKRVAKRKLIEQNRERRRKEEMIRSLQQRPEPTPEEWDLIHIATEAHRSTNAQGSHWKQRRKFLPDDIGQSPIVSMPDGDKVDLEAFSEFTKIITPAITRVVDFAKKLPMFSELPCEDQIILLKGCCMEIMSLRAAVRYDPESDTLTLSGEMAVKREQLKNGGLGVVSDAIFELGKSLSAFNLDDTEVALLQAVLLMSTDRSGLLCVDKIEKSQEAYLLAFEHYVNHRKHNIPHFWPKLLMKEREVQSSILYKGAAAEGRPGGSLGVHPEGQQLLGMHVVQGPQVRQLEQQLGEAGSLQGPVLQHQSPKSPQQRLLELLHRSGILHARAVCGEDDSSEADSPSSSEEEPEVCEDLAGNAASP
Outline: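 Transient HepG2 transfection, NR-Gal4 chimera driving GAL4-UAS reporters; 24 h compound exposure; total RNA, oligo(dT) RT, PCR, fluorescent primer extension, capillary electrophoresis. Upward direction vs DMSO control.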

[17] = molecular target: human Vitamin D Receptor (VDR), VDR (gene 7421) (UniProt P11473); assay: ATG_VDR_TRANS: Attagene TRANS-FACTORIAL HepG2 Assay for human Vitamin D Receptor (VDR) (AID 2283022; active = hit-call score of the fitted dose curve at least 0.9, where 1 is the maximum)
human Vitamin D Receptor (VDR), VDR (gene 7421), sequence (P11473 whole entry, looked up, the tested form may be a part): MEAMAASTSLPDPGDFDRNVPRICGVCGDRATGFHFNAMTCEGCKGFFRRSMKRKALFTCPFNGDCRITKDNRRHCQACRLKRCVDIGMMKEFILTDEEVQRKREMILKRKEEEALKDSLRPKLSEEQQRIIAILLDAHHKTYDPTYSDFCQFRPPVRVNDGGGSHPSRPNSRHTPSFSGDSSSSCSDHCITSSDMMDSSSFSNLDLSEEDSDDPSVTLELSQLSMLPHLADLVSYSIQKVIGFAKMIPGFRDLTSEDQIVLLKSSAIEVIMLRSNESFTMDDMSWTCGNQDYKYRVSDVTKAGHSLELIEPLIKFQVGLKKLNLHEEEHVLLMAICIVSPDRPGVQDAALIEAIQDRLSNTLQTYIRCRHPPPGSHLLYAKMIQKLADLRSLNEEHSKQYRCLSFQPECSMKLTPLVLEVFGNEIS
Outline: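 RT-PCR/capillary electrophoresis read-out of reporter mRNA induction in transiently transfected HepG2; 24 h dosing; chimeric NR-Gal4 (TRANS format); gain-of-signal fit against DMSO baseline.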

[18] = read-out: Urokinase-type plasminogen activator receptor (uPAR), PLAUR (gene 5329); assay: BSK_4H_uPAR: BioMAP Diversity Plus: 4H Assay for Urokinase-type plasminogen activator receptor (uPAR) Biomarker Activity (AID 2283030); settings: primary human endothelial cells (HUVEC); actives raise or lower the signal
Outline: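 HUVEC, 24 h post-dose; uPAR by ELISA; bidirectional fit vs DMSO baseline.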

E-selectin (Homo sapiens), sequence (P16581 whole entry, looked up): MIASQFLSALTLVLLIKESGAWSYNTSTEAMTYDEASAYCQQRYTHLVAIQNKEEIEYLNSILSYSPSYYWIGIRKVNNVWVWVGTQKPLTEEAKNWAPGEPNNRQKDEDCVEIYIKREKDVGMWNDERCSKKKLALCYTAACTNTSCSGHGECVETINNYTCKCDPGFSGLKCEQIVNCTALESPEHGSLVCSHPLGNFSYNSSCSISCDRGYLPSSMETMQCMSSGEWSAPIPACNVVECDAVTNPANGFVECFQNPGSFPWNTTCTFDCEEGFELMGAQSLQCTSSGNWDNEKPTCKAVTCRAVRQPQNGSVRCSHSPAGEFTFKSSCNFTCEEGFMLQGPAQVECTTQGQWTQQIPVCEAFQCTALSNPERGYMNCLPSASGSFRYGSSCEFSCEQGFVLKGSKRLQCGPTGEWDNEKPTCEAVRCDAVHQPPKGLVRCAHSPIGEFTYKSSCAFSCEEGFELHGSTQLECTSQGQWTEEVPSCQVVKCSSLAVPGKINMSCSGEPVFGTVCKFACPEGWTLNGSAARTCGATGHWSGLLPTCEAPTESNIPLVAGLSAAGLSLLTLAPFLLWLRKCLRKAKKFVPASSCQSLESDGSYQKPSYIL

| SMILES | outcome [1] | outcome [2] | outcome [3] | outcome [4] | outcome [5] | outcome [6] | outcome [7] | outcome [8] | outcome [9] | outcome [10] | outcome [11] | outcome [12] | outcome [13] | outcome [14] | outcome [15] | AC50 [1] | outcome [16] | AC50 [3] | outcome [17] | outcome [18] |
| --- | --- | --- | --- | --- | --- | --- | --- | --- | --- | --- | --- | --- | --- | --- | --- | --- | --- | --- | --- | --- |
| C/C=C/c1ccc(OC)cc1 | inactive | inactive | inactive | inactive | inactive | inactive | inactive | inactive | inactive | inactive | inactive | inactive | inactive | inactive | inactive |  |  |  |  |  |
| CCCCCCC(CCCCCCCCCCC(=O)OCC(COC(C)=O)OC(C)=O)OC(C)=O (configuration not stated) |  | inactive |  | inactive | inactive | inactive | inactive | inactive | inactive | inactive | inactive | inactive | inactive | inactive | inactive | 50 µM (active) | inactive | 12.3 µM (active) | inactive |  |
| O=C(O)CC(O)(CC(=O)O)C(=O)O |  | inactive | inactive | inactive | inactive | inactive | inactive | inactive | inactive | inactive | inactive | inactive | inactive | inactive | inactive |  |  |  |  |  |
| CN(C)CCCN(C)CCCN(C)C |  | inactive | inactive | inactive | inactive | inactive | inactive | inactive | inactive | inactive | inactive | inactive | inactive | inactive | inactive | 23.8 µM (active) |  |  |  | inactive |
